Rows were chosen to be rich in hits. Some 1.9% of all compounds tested hit in one or more screens of this group.
aSyn yeast inh: rescues yeast growth from alpha-synuclein toxicity; Yeast expressing alpha-synuclein, growth rescue, BacTiter-Glo, 24 h; Potency, µM (titrated, usually from 46.1 µM), hits mostly activators; 370,000 tested, 0.14% active; note: nearly all actives have a fitted effect of over 65% in size
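Rescue of yeast growth: cells expressing toxic alpha-synuclein, induced in galactose at OD600 0.02, incubated with compound 24 h at 30 C. ATP luminescence quantified growth; inhibitors of toxicity appear as activators.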
FUS yeast rescue: suppressors of FUS proteinopathy in yeast. 390,000 tested, 0.24% active. S. cerevisiae FUS-expressing, growth rescue, OD600, 24 h. Potency, µM (titrated, usually from 76.6 µM), actives largely listed as activators; note: nearly all actives have a fitted effect of over 55% in size
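Yeast expressing FUS under galactose induction, OD 0.005 in 2% galactose medium; compounds in a dilution series, 24 h at 30C. Growth rescue by absorbance at 600 nm; CP55940 positive control, DMSO negative.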
LDHA block: blocks human lactate dehydrogenase A. P00338. purified LDHA, NADH/diaphorase-resazurin fluorescence; stronger effect = lower value. activity change, % (values are at about 110 or 230 µM). 480,000 tested, 0.15% active; in the data active = activity change below about -30%; inconclusive = mostly about -25% to -30%
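Remaining NADH was detected by diaphorase (0.133 mg/mL) converting 37 µM resazurin to fluorescent resorufin, read at 0 and 20 minutes. The preceding 5-minute room-temperature reaction used 2 nM LDHA, 0.2 mM sodium pyruvate and 0.06 mM NADH at pH 7.4.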
PTHR1 ag: activates the human parathyroid hormone receptor PTHR1. Q03431. HEK293 GP2 PTHR1 cells, GloSensor cAMP luminescence, 1 h. Potency, µM (titrated, usually from 115 µM), most hits filed as activators. 410,000 tested, 0.075% active. AID 743266; note: nearly all actives have a fitted effect of over 55% in size
Target sequence (Q03431 whole entry, looked up): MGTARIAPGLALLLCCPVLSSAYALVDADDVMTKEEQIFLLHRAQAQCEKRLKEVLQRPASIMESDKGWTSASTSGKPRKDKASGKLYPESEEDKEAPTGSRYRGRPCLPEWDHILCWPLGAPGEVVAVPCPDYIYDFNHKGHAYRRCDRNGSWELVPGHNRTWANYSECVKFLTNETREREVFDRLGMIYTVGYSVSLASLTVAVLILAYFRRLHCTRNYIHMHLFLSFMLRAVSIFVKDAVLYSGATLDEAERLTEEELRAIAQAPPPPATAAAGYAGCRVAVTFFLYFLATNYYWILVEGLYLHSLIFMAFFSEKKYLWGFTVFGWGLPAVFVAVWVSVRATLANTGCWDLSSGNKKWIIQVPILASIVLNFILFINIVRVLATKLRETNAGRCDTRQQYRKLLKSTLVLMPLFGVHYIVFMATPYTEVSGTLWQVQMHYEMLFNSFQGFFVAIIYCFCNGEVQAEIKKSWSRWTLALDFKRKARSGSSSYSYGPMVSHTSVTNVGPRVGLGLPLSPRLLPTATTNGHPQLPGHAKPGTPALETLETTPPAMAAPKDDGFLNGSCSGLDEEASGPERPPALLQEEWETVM
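HEK-293-derived GP2 cells expressing PTHR1 and a GloSensor cAMP reporter, 3,000/well, plated overnight, given luciferin plus IBMX (each 0.5 mM as added) for 1 h at 37 °C, then compound for 1 h at 37 °C. Luminescence was read after 15 min at room temperature.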
Abeta rescue: A-beta toxicity reversal in yeast | Potency, µM (series often up to 46.1 µM), usual class: activators | yeast expressing A-beta42, growth rescue, OD600, 48 h; response scale: 0% DMSO, 100% iron-clioquinol control | 410,000 tested, 0.063% active; note: nearly all actives have a fitted effect of over 55% in size
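Growth rescue measured by 600 nm absorbance after 48 h yeast culture at 30 C with compound. Values normalized between DMSO and an equimolar ferric chloride plus clioquinol control.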
TDP43 rescue: inhibitors of TDP-43 toxicity in yeast; TDP-43 expressing yeast growth rescue, BacTiter-Glo, 24 h; Potency, µM (titrated, usually from 46.1 µM), hits mostly activators; 410,000 tested, 1.8% active; AID 652104; note: nearly all actives have a fitted effect of over 50% in size
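Yeast cells expressing TDP-43 under galactose induction are exposed to compounds for 24 hr at 30 deg C. BacTiter-Glo luminescence measures growth, so protective compounds score as activators.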
Large screens that a line does not name were inactive. Unless noted, calls come from the whole dose curve; as a rule, active = well fitted curve in the direction sought with a large enough effect; inconclusive = small, poorly fitted or top-dose-only effect, or another doubt; inactive = no such curve, though single readings can be large; an effect the other way counts as inactive or inconclusive.

CSc1ccccc1C(=O)Nc1c(C)cc(C)cc1C	LDHA block -32 (no result: aSyn yeast inh, FUS yeast rescue, PTHR1 ag, Abeta rescue, TDP43 rescue)
O=c1oc2cc(O)ccc2cc1-c1ccccc1	TDP43 rescue 16µM (no result: Abeta rescue)
CCCCOc1ccc(NC(=O)CC(C)C)c2cccnc12	none (no result: aSyn yeast inh, FUS yeast rescue, PTHR1 ag, Abeta rescue, TDP43 rescue)
C/C=C/C=C/C(=O)Nc1ccccc1SC	none (no result: aSyn yeast inh, FUS yeast rescue, PTHR1 ag, Abeta rescue, TDP43 rescue)
OCCCn1c(C2CCCN2c2nc(-c3ccc(Cl)cc3)cs2)nc2cc(Cl)c(Cl)cc21 (stereo not given)	FUS yeast rescue inconclusive, TDP43 rescue inconclusive
Fc1ccc(Oc2nnnn2-c2ccccc2)cc1	none
COc1cccc(NC(=O)C(Cc2ccccc2)n2cccc2)c1 (stereo not given)	TDP43 rescue 13µM
Cc1ccc(C23CC4CC(CC(NC(=O)NC(C)(C)CO)(C4)C2)C3)cc1	TDP43 rescue 22.4µM (no result: aSyn yeast inh)
Cc1cc(C)c(C#N)c(SCc2ccc([N+](=O)[O-])cc2)n1	none
Cc1nn(C)c(C(=O)NC2C3CC4CC(C3)CC2C4)c1Cl (stereo not given)	TDP43 rescue 10µM
O=C1OCC2=C1C(c1ccc3c(c1)OCO3)CC(=O)N2c1ccc(C(F)(F)F)cc1 (stereo not given)	none (no result: aSyn yeast inh, FUS yeast rescue, PTHR1 ag, Abeta rescue, TDP43 rescue)
COc1cccc(CNC(=O)C(C)n2nc(-c3ccccc3)c3ccccc32)c1OC (stereo not given)	none (no result: aSyn yeast inh, FUS yeast rescue, PTHR1 ag, Abeta rescue, TDP43 rescue)
COc1cc(NC(=S)NCCCN2CCOCC2)cc(OC)c1OC	none
O=C(Cn1nc(-c2ccco2)ccc1=O)Nc1cc(Cl)ccc1Cl	TDP43 rescue 13µM
COc1ccc(-c2cc3ccc(O)cc3oc2=O)cc1	none (no result: Abeta rescue)
O=S(=O)(Nc1cccc2ccccc12)c1cccs1	none
c1ccc(CC2CCN(c3ncnc4sccc34)CC2)cc1	TDP43 rescue 13µM
CCCOc1ccc(-c2[nH]c3c(c2-c2ccc(OC)cc2)c(=O)[nH]c(=O)n3C)cc1	none (no result: aSyn yeast inh, FUS yeast rescue, PTHR1 ag, Abeta rescue, TDP43 rescue)
COCCN(Cc1cc(OC)c(OC)c(OC)c1)Cc1cc(=O)n2ccc(C)cc2n1	none (no result: aSyn yeast inh, FUS yeast rescue, PTHR1 ag, Abeta rescue, TDP43 rescue)
Cc1cc(C)c(C#N)c(Sc2nc(C)c([N+](=O)[O-])c(C)c2C#N)n1	TDP43 rescue 20µM
CCCCn1c(SCC(=O)OCC)nc2c(sc(=S)n2-c2ccccc2OC)c1=O	TDP43 rescue 12.6µM
O=S1(=O)C=C(Sc2nc3cc(Cl)ccc3o2)c2ccccc21	TDP43 rescue 13µM
CCCNC(=O)N(C)Cc1nc(-c2ccccc2)no1	none (no result: aSyn yeast inh, FUS yeast rescue, PTHR1 ag, Abeta rescue, TDP43 rescue)
CC(C)(C)OC(=O)NCCCCCc1nnc(SCc2cccc(F)c2)o1	TDP43 rescue 25.1µM
O=C(O)c1ccc2ncccc2c1	none (no result: aSyn yeast inh, FUS yeast rescue, PTHR1 ag, Abeta rescue, TDP43 rescue)
Cc1csc(NC(=O)C(Cc2ccccc2)n2cccc2)n1 (stereo not given)	Abeta rescue inconclusive, TDP43 rescue 13µM
CCC(=O)NC(c1ccc(Cl)cc1Cl)c1ccc2cccnc2c1O (stereo not given)	aSyn yeast inh inconclusive, FUS yeast rescue inconclusive (no result: TDP43 rescue)
CNCCCNC(=O)/C(=N\O)c1ccccc1	none (no result: aSyn yeast inh, FUS yeast rescue, PTHR1 ag, Abeta rescue, TDP43 rescue)
CC(CCl)n1c(=O)c2ccccc2n1C(=O)c1ccccc1 (stereo not given)	TDP43 rescue 11.2µM
CN(C)S(=O)(=O)c1ccc(NC(=O)CSc2nc3ccccc3n2-c2ccccc2)cc1	FUS yeast rescue 6.3µM
O=C(COC(=O)CCCN1C(=O)c2ccccc2C1=O)Nc1cc(Cl)cc(Cl)c1	none
CN(C1CCCCC1)S(=O)(=O)c1ccc2c(c1)c(=O)n(CC(=O)N1CCCCCC1)c(=O)n2C	none (no result: aSyn yeast inh, FUS yeast rescue, PTHR1 ag, Abeta rescue, TDP43 rescue)
O=C(Nc1ccccc1)c1cc(C2CCCN(C(=O)OCc3ccccc3)C2)on1 (stereo not given)	TDP43 rescue 35µM
Cc1ccc(-c2csc(NC(=O)c3c(C)noc3C)n2)s1	TDP43 rescue 11.2µM (no result: FUS yeast rescue)
O=[N+]([O-])c1cc(/C=N/Nc2nc(N3CCCCC3)nc(N3CCCCC3)n2)ccc1O	TDP43 rescue 22.4µM
CCOc1ccc(NC(=O)Cn2ncc3ccccc3c2=O)cc1	none (no result: aSyn yeast inh, FUS yeast rescue, PTHR1 ag, Abeta rescue, TDP43 rescue)
Nc1cc(C(=O)O)c(N)c2c1C(=O)c1ccccc1C2=O	none
O=[N+]([O-])c1ccc(Sc2cccc[n+]2[O-])c2nonc12	aSyn yeast inh 0.56µM, TDP43 rescue inconclusive
O=[N+]([O-])c1ccc(O)c(NC(=S)Nc2ccccc2)c1	TDP43 rescue 13µM
CC(C)(C)OC(=O)NCCCCCc1nnc(SCc2ccccc2F)o1	TDP43 rescue inconclusive
Cc1nn(C)c(C)c1CC(=O)N1CCN(S(=O)(=O)c2c(C)c(C)c(C)c(C)c2C)CC1	none (no result: aSyn yeast inh, FUS yeast rescue, PTHR1 ag, Abeta rescue, TDP43 rescue)
CC(=O)NCCNc1nc2cc(-c3ccccc3C)sc2c(=O)n1C	TDP43 rescue inconclusive
CC(C)N(C)CCNC(=O)Nc1ccccc1C(F)(F)F	none (no result: aSyn yeast inh, FUS yeast rescue, PTHR1 ag, Abeta rescue, TDP43 rescue)
O=C(CSc1nc(C(F)(F)F)nc2ccccc12)Nc1ccc(O)cc1	none (no result: aSyn yeast inh, FUS yeast rescue, PTHR1 ag, Abeta rescue, TDP43 rescue)
O=C(CSc1ccc2c(c1)OCCCO2)NC1CCCc2ccccc21 (stereo not given)	none (no result: aSyn yeast inh, FUS yeast rescue, PTHR1 ag, Abeta rescue, TDP43 rescue)
CSCCC(NC(=O)c1ccc(Cl)cc1Cl)C(=O)Nc1ccc(C)cc1 (stereo not given)	none (no result: aSyn yeast inh, FUS yeast rescue, PTHR1 ag, Abeta rescue, TDP43 rescue)
O=[N+]([O-])c1ccc(Nc2ccccc2)c2nonc12	none
Clc1ccc(OCc2nnnn2-c2ccccc2)cc1	TDP43 rescue 13µM (no result: FUS yeast rescue)
